Assay outcomes deposited in PubChem by National Center for Advancing Translational Sciences (NCATS).
Only some compounds are listed: those with a hit (about 9.9% of all), similar ones and a draw of the others.
SW480 rerep – induces DNA re-replication in SW480 colon adenocarcinoma cells; SW480 DNA re-replication, Hoechst DNA content imaging, 48 h; 340,000 compounds, 1.8% hits; Potency, µM (series often up to 46.1 µM), without a hit: at the highest dose re-replication activation, hits mostly activators; further: potency means the concentration at half of the fitted maximal effect; % of control where 0% means no effect; nearly all actives have a fitted effect of over 55% in size
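DNA re-replication was detected as more nuclei of elevated Hoechst intensity after 48 hr exposure to compound (23 nL pinned per well of 250 cells).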
IL-1B inflam inh – blocks inflammasome-driven IL-1 beta release | 360,000 compounds, 4.7% hits | THP-1 LPS/ATP IL-1B secretion, AlphaLISA, 16 h; active compounds read low | AID 743279 | activity change, % at 57.5 µM; in the data active means activity change below about -50%; inconclusive means mostly about -30% to -49%; further: on the % scale 0 is the no-effect control and ±100 the full control effect
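Secreted IL-1B measured by AlphaLISA bead assay after 16 h compound exposure of THP-1 cells; compounds (final up to 57.5 uM) added 1 h before LPS (250 ng/mL) and ATP (1.25 mM) stimulation; lower signal means less secretion.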
KB-3-1 tox – kills parental KB-3-1 adenocarcinoma cells. AID 1347075. Potency, µM (doses to about 46.1 µM), usual class: cytotoxic. 400,000 compounds, 1.4% hits. KB-3-1 viability, CellTiter-Glo ATP luminescence, 72 h; further: potency means the concentration at half of the fitted maximal effect; on the % scale 0 is the no-effect control and ±100 the full control effect; nearly all actives have a fitted effect of over 60% in size
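Viability of parental KB-3-1 cells, measured by CellTiter-Glo luminescence, followed a 72 h incubation at 37 °C with pinned compounds in phenol-red-free DMEM containing 10% FBS.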
KB-V1 MDR tox – KB-V1 MDR subline cytotoxicity; KB-V1 MDR cells viability, CellTiter-Glo, 72 h; Potency, µM (doses to about 46.1 µM), most hits filed as cytotoxic; 400,000 compounds, 3.4% hits; AID 1347076; further: potency means the concentration at half of the fitted maximal effect; on the % scale 0 is the no-effect control and ±100 the full control effect; nearly all actives have a fitted effect of over 60% in size
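KB-V1, DMEM (no phenol red) + 10% FBS; cpd pin-transferred, titration series; 72 h, 37 degrees C; CellTiter-Glo, luminescence. Data normalized, curve-fit.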
MCF10A rerep – DNA re-replication induction in MCF 10a cells; MCF 10A DNA re-replication, Hoechst nuclear intensity, 48 h; 350,000 compounds, 2.9% hits; Potency, µM (top dose mostly 46.1 µM), without a hit: top-dose activity, positive = re-replication, most hits filed as activators; further: potency means the concentration at half of the fitted maximal effect; % of control where 0% means no effect; nearly all actives have a fitted effect of over 50% in size
The depositor's hits bear a star; i = inactive; ? = inconclusive; . = not tested or not shown; ! = repeats disagree. Unless noted, the call rests on the fitted dose curve; in most records, active means well fitted curve in the direction sought with a large enough effect; inconclusive means small, poorly fitted or top-dose-only effect, or another doubt; inactive means no such curve, though single readings can be large; an effect the other way counts as inactive or inconclusive.

SMILES	SW480 rerep	IL-1B inflam inh	KB-3-1 tox	KB-V1 MDR tox	MCF10A rerep
COc1ccc(NC(=O)NC(C)C2CC3CCC2C3)cc1 (stereo not drawn)	0%	-80*	i	i	22%
COCCn1c(SCc2nc3scc(-c4ccc(Cl)cc4)c3c(=O)[nH]2)nnc1-c1cccc(C)c1	?	-16	21µM*	5.2µM*	?
O=C(N/N=C/c1ccc(N2CCOCC2)c([N+](=O)[O-])c1)c1ccc(F)cc1	1%	75	i	i	13%
O=C1CN(CC(=O)NC2CCCc3ccccc32)CCN1 (stereo not drawn)	-6%	-3	i	?	-7%
CCOC(=O)[C@]12CCCC=C1N(Cc1ccc(Cl)cc1Cl)C(=O)[C@H](CC(=O)NCCCCc1ccccc1)C2	.	0	?	?	.
COc1ccc(NC(=O)c2ccccc2Oc2ccccc2)c(OC)c1	3%	0	i	i	26µM*
COc1ccc(OCC(=O)NC2CCCc3ccccc32)cc1 (stereo not drawn)	-28%	-87*	i	i	-3%
O=C(C1CCN(S(=O)(=O)c2c(Cl)cccc2Cl)CC1)N1CCCCCCC1	4.1µM*	-20	i	i	0%
Cn1c(COc2ccccc2)nnc1SCc1nc2ccccc2[nH]1	?	46	i	?	?
CCOC(=O)c1c(C)[nH]c(C(=O)N/N=C/c2cc([N+](=O)[O-])ccc2O)c1C	7%	96	12µM*	?	-1%
Cc1ccc(N/C(N)=N/c2nc(C)cc(C)n2)cc1	?	-18	i	?	?
CCOC(=O)Cn1cc(/C=C/[N+](=O)[O-])c2ccccc21	21µM*	-51*	i	?	?
Fc1ccc2c(c1)C(c1ccncc1)=NNC(c1ccc(Cl)cc1)=N2	5%	-67*	i	i	16%
COc1ccc2c(c1)c1c(c(=O)n(-c3ccccc3)c(=O)n1CC(=O)Nc1ccc(F)cc1)n2C	.	.	i	i	.
O=C(CSc1nnc(Cc2cccs2)n1Cc1ccco1)Nc1cccc(Cl)c1	-2%	-9	i	?	6.5µM*
C[C@]12c3[nH]c4cc(-c5ccco5)ccc4c3CCN1C(=O)[C@@H](CC(=O)NCCc1ccccn1)C[C@@H]2C(=O)N1CCCCC1	17%	-108*	i	i	?
COc1cc(NC(=O)CSc2c3c(nc4ccccc24)CCC3)cc(OC)c1OC	46%	-60*	i	15µM*	0%
N#C/C(=C\c1cn(CC(=O)N2CCCCC2)c2ccccc12)C(=O)NCc1ccc2c(c1)OCO2	1.6µM*	-17	i	26µM*	1%
CCCCNc1c(-c2ccc(OC)c(SC(C)CC)c2)nc2ccc(Cl)cn12 (stereo not drawn)	11%	-66*	i	i	21µM*
C=CC[C@@H](CC(=O)N(CCO)Cc1ccccc1)C(=O)NCCOC(=O)[C@@H](CC=C)Cc1ccc(F)cc1	-48%	-2	i	i	9%
CCc1ccc(-c2nc(CN3CCC(C(=O)NCc4ccco4)CC3)c(C)o2)cc1	13%	?	?	9.2µM*	?
CC(=O)Nc1ccc(N(C(=O)c2ccco2)C(C(=O)NC2CCCCC2)c2ccccc2)cc1 (stereo not drawn)	-13%	-53*	i	i	-2%
CCOc1ccc(NC(=O)CSc2oc(-c3ccc(C)cc3)nc2S(=O)(=O)c2ccc(C)cc2)cc1	.	.	i	i	.
Cc1ccc2c(c1)[C@H]1[C@H](CO2)[C@H](c2ccccc2)[C@]2(C)C(=O)Nc3ccccc3C(=O)N12	9.2µM*	-60*	i	?	3.3µM*
O=C(Cn1cnc2c(nnn2-c2cccc(Cl)c2)c1=O)N1CCCC1	0%	17	i	13µM*	4%
SMILES	SW480 rerep	IL-1B inflam inh	KB-3-1 tox	KB-V1 MDR tox	MCF10A rerep
O=C(CCCCCNC(=O)c1ccccc1Br)N=Nc1c(O)[nH]c2ccccc12	-36%	5	i	i	-3%
O=c1c2ccccc2nc2n1-c1ccccc1CCC2	2%	5	i	?	22%
CCc1ccc(NC(=O)c2cnc(SC)nc2C)cc1	11%	22	i	i	1%
CCOc1ccccc1-c1cc(C(=O)N/N=C/c2ccc3c(c2)OCO3)c2ccccc2n1	5%	8	?	i	15%
Cc1ccc(-n2ncc3c(SCc4ccccn4)ncnc32)c(C)c1	13%	-69*	?	8.2µM*	?
Cc1cccc(C(=O)c2cnc3ccccc3c2-c2ccccc2)c1	7%	-19	i	?	23µM*
COc1ccc2cc(-c3[nH]ncc3CN3CCCC3c3nonc3C)ccc2c1 (stereo not drawn)	?	39	i	i	?
Fc1ccc2[nH]c3c(NCc4ccccc4)ncnc3c2c1	0%	-86*	?	i	?
CCOc1ccc(-c2c(C)nn3c(C)c(C(=O)NC(C)c4ccccc4)cnc23)cc1OCC (stereo not drawn)	.	.	i	i	.
COc1ccc(N(CC(=O)NCCc2ccc(Cl)cc2)S(=O)(=O)c2c(C)[nH]c(=O)[nH]c2=O)cc1	-2%	16	i	i	5%
Cc1ccc(C)n1-c1ccc(N2CCOCC2)c([N+](=O)[O-])c1	?	-68*	?	i	?
CC1CN(C(=O)C2(C)CC2(Br)Br)CC(C)O1 (stereo not drawn)	1%	15	i	i	-3%
Cc1ccc(-c2cc(-c3ccccc3)c(C#N)c(Br)n2)cc1	.	0	i	i	?
Fc1cccc(F)c1/C=C/c1ccc2ccccc2n1	.	-7	i	?	3%
Cc1ccccc1Nc1nc(N)nc(CN(C)c2ccccc2)n1	5%	3	i	?	1%
COc1ccc(NC(=O)c2cc(F)c(F)cc2Cl)cc1Cl	7%	-11	i	i	-6%
Cc1cc(Cl)c2ccccc2n1	-3%	27	i	?	9%
COc1cccc(CN(C)C(=O)C2CC(=O)N(c3ccc4c(c3)OCCO4)C2)c1 (stereo not drawn)	-4%	3	?	?	7%
Cc1cc(Cl)ccc1OCC(=O)Nc1cccc(S(=O)(=O)NC2=NCCCCC2)c1	3%	-71*	i	?	17%
COc1cc(-c2noc(C)c2C#Cc2ccccn2)cc(OC)c1OC	3.7µM*	60	0.58µM*!	1.3µM*!	?
COc1cccc2[nH]c3c(N4CCC(C)CC4)ncnc3c12	-1%	-52*	?	?	17%
COc1ccc(Cl)cc1NC(=O)CN(C)C(=O)c1cn2ccccc2n1	13µM*	41	?	?	?
